Common to all, as to parameters: scale not given: direction of the effect not stated beside the values
Experiment [1] concerns the target Protein translocase subunit SecA (Escherichia coli (strain K12)) (UniProt P10408). Briefly: Assay to Identify E. coli SecA ATPase Inhibitors. Format: functional. The following applies: 30 µM.
The target of experiment [2] is T1, Ubiquitin-activating enzyme e1, putative (Leishmania donovani (strain BPK282A1)) (UniProt E9BSI1).
T1 sequence (whole entry): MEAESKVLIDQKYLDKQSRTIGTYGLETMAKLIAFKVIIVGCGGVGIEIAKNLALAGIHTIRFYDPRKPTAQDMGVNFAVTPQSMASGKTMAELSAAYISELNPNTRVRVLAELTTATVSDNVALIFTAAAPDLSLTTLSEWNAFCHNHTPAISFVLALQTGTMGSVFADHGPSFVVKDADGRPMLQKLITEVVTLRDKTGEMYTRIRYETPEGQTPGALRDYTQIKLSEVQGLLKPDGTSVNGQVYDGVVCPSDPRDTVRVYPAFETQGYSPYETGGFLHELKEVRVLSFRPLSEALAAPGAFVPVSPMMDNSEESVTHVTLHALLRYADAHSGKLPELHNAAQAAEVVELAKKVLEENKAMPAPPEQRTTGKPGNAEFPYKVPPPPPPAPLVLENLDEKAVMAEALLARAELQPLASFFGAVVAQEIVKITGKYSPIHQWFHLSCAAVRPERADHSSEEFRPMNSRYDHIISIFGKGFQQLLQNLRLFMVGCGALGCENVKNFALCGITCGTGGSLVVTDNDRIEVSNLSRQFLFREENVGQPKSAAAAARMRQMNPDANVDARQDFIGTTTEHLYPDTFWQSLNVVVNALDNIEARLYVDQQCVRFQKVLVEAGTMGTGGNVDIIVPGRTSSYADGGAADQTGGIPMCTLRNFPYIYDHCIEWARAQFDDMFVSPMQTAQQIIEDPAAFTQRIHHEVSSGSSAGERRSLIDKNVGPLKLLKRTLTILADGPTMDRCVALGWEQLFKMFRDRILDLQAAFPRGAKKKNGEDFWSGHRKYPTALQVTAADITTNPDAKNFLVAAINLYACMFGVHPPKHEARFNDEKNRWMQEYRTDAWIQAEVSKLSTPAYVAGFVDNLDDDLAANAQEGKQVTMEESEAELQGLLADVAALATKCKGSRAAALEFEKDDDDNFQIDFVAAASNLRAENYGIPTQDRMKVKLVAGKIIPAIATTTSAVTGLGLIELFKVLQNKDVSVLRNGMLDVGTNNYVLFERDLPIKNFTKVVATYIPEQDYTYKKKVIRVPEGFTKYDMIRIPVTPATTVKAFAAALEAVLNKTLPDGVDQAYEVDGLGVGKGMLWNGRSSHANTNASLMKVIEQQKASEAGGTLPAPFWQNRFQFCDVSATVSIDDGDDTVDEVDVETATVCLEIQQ
Briefly: Leishmania donovani Ubiquitin Activating Enzyme (LdE1). Format: functional. The following applies: 30 µM.

Experiment [3] addresses AMP-activated protein kinase, AMPK (Homo sapiens) (UniProt P54646+O43741+P54619+Q9UGJ0+Q9Y478+Q13131+Q9UGI9). Briefly: AMP-dependent Kinase enzyme assay. An in vitro enzyme assay that detects ADP turnover that is directly proportional to AMPK activity. This uses naive AMPK that is activated during the assay with MK-8722. The following applies: 30 µM. Format: functional.
The target in experiment [4] is Sialic acid-binding Ig-like lectin 9 (Homo sapiens) (UniProt Q9Y336). Briefly: Hs-Siglec9 ALPHAscreen SOP 20170721. The following applies: 10 µM. (In general: In Alpha technology, singlet oxygen from a donor bead excites a nearby acceptor bead.)
Sequence of Sialic acid-binding Ig-like lectin 9 (Homo sapiens) (Q9Y336 whole entry): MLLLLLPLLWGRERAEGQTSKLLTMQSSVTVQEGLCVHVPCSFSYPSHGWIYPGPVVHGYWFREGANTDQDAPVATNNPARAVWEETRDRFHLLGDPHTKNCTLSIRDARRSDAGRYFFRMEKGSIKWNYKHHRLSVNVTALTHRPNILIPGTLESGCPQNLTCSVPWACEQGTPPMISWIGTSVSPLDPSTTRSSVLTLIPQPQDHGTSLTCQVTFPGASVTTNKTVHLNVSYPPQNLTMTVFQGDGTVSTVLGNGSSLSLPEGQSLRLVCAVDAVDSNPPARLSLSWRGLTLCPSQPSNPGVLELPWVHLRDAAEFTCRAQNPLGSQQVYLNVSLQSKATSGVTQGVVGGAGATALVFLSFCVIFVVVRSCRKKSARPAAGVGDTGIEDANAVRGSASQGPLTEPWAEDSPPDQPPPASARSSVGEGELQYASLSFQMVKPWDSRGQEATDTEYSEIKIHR
For the next experiment, the system named is Trypanosoma cruzi. Briefly: Trypanosoma cruzi phosphomannomutase and mannose-1-phosphate guanylyltransferase assay. Format: functional. The following applies: 10 µM.
Experiment [5] concerns the target T2, Arginase-2, mitochondrial (Homo sapiens) (UniProt P78540).
T2 sequence (whole entry): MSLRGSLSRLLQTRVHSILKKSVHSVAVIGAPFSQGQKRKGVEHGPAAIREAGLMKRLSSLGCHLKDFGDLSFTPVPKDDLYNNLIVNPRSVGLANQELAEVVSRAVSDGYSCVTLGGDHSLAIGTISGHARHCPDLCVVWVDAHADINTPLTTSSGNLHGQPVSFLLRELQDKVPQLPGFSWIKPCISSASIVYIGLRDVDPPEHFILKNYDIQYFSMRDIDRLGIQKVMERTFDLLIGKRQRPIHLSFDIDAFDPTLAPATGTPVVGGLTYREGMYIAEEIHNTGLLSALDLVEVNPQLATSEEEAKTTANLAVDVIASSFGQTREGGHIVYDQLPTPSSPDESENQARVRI
Briefly: in vitro enzyme assay to detect the production of urea directly proportional to the activity of Arginase II. Note: in the data most compounds retested in dose-response had high values. Format: functional. The following applies: 33.3 µM.

Experiment [6] concerns the target T3, Proteasome subunit beta (Trypanosoma cruzi) (UniProt O96673).
T3 sequence (whole entry): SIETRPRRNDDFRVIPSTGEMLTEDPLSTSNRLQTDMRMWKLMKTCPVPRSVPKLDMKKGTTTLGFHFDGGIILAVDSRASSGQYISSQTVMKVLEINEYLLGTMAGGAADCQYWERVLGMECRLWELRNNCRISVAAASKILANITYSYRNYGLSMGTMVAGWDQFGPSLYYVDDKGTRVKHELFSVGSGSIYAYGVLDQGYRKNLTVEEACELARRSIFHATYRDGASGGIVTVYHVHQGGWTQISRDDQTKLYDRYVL
Briefly: Trypanosoma cruzi proteasome chymotrypsin-like activity (TcProtChymo) assay. Note: in the data most compounds retested in dose-response had high values. The following applies: 9.37 µM. Format: functional.

The species named for the next experiment is Homo sapiens. Briefly: To identify inhibition of the IFN signalling (Jak-Stat) pathway via expression of an eGFP reporter gene under the control of an IFN-stimulated response element (ISRE) containing MxA promoter. Format: functional. The following applies: 30 µM. (A reporter such as luciferase makes a cellular process visible.)
Experiment [7] addresses T4, Tyrosyl-tRNA synthetase, putative (Trypanosoma cruzi (strain CL Brener)) (UniProt Q4DSP6).
T4 sequence (whole entry): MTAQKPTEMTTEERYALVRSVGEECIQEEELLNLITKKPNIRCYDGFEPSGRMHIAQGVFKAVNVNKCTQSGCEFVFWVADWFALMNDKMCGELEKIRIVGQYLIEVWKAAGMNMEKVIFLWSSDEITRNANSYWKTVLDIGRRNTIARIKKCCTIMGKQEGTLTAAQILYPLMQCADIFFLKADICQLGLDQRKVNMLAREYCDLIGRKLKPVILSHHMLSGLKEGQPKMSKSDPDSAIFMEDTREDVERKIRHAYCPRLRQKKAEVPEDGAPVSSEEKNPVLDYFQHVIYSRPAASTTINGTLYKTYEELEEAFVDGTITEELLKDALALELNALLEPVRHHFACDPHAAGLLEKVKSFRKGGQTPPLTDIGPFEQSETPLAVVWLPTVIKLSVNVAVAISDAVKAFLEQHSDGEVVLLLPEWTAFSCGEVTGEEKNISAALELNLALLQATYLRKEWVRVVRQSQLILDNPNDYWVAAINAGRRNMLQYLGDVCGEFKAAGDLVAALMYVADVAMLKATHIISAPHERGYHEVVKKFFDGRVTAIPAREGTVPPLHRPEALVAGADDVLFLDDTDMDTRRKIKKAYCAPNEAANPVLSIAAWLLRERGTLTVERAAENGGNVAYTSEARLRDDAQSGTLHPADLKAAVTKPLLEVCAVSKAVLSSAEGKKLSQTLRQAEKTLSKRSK
Briefly: Trypanosoma cruzi tyrosyl tRNA synthetase (TcYRS) _High Tyrosine SOP. Note: in the data most compounds retested in dose-response had high values. Format: functional. The following applies: 30 µM.

Experiment [8] deals with T4, Tyrosyl-tRNA synthetase, putative (Trypanosoma cruzi (strain CL Brener)). Briefly: Trypanosoma cruzi tyrosyl tRNA synthetase (TcYRS) SOP. Format: functional. The following applies: 30 µM.
Experiment [9] deals with Chromo domain-containing protein 1 (Saccharomyces cerevisiae (strain ATCC 204508 / S288c) (Baker's yeast)) (UniProt P32657). Briefly: ScCHD-1 Enzyme Inhibition Assay. Note: in the data most compounds retested in dose-response had high values. Format: functional. The following applies: 30 µM.
Sequence of Chromo domain-containing protein 1 (Saccharomyces cerevisiae (strain ATCC 204508 / S288c) (Baker's yeast)) (P32657 whole entry, the tested form may be a part): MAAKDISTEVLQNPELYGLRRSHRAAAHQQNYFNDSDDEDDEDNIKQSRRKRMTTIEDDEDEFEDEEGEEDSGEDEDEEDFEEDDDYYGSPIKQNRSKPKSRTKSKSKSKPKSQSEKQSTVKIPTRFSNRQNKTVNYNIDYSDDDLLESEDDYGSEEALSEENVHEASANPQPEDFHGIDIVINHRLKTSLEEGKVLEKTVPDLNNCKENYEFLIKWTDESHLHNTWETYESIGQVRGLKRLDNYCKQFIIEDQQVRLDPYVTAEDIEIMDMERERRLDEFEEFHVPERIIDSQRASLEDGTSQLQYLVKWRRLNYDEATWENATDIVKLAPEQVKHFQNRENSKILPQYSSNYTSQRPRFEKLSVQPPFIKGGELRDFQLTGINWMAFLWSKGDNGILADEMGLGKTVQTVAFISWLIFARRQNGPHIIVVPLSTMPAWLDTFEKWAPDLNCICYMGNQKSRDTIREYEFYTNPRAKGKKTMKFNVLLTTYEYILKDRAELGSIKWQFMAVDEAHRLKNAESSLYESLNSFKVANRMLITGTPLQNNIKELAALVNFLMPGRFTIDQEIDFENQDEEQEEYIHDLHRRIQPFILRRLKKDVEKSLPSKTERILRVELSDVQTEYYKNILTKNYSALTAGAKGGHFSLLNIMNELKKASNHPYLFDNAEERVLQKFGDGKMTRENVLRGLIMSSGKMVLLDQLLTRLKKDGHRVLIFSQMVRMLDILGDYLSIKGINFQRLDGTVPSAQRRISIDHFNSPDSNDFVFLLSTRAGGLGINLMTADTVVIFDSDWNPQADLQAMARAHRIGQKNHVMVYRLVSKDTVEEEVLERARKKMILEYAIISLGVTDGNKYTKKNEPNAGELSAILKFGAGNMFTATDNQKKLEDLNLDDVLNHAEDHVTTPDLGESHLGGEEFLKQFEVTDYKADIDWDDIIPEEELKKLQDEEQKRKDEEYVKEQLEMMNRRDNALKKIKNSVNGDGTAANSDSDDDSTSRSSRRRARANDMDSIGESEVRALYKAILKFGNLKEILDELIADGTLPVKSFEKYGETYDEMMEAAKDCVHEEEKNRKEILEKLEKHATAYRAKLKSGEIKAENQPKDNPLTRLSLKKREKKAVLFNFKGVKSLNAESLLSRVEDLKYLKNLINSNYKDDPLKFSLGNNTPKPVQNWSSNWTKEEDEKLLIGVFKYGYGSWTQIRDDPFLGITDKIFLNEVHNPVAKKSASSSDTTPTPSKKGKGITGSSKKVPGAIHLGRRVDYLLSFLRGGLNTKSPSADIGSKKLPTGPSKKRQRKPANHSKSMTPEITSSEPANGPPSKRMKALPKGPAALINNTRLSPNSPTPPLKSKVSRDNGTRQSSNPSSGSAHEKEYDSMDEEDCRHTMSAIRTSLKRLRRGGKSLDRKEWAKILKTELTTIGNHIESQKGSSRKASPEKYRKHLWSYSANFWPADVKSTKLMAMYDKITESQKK

For some of these results: Potency and affinity values are given separately.

Sequence of Protein translocase subunit SecA (Escherichia coli (strain K12)) (P10408 whole entry): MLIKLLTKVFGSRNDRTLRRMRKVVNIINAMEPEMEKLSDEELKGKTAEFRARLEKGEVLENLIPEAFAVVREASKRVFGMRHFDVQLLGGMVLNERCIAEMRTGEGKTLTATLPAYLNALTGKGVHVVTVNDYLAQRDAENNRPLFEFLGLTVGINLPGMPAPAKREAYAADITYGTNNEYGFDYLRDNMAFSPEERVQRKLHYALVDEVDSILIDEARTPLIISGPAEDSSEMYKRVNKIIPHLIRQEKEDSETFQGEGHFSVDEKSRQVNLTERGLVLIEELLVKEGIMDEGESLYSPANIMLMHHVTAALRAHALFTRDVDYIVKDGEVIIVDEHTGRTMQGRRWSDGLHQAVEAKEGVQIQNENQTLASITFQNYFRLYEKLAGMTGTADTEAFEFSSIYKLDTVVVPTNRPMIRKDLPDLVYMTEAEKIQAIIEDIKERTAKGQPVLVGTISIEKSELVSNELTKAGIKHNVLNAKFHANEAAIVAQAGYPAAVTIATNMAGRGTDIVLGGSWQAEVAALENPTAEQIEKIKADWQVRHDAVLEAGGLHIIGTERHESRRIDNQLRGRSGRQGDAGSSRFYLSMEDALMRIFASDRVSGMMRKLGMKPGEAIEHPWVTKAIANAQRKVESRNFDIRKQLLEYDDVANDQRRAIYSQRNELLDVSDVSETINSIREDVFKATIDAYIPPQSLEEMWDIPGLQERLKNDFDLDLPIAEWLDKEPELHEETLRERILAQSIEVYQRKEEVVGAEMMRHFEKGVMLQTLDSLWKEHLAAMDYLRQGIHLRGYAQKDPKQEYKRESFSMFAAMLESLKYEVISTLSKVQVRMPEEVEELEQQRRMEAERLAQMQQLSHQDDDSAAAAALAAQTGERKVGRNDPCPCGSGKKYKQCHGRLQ

On to `CCN(Cc1ccc2c(c1)OCO2)Cc1nc(C)no1`, for which the Percent Effect was 2.35% in experiment [1]; 18.9% in experiment [2]; -7.63% in experiment [3]; -8.65% in [4]; -8.96% in the experiment with Trypanosoma cruzi; 2.4% in [5]. Also, the Percent Effect is 14.9% in experiment [6]; 18.6% in the experiment filed under Homo sapiens; 4.43% in experiment [7]; 6.17% in experiment [8]; -4.89% in experiment [9].

As to `CN(Cc1ccncc1)C(=O)Nc1cnn(CC2CCCO2)c1` (stereo not drawn), the Percent Effect was 0.7% in experiment [1]; 5.41% in [2]; -6.68% in experiment [3]; -2.66% in experiment [4]; -3.67% in the experiment on Trypanosoma cruzi; 0.952% in [5]. Also, the Percent Effect in experiment [6] is 20%; in the experiment filed under Homo sapiens it was 17.6%; in [7], -1.59%; in [8], 2.44%; in [9] it was -5.74%.

As to `O=S(=O)(Cc1ccccc1)NCC1CCN(c2cnccn2)CC1`, the Percent Effect in experiment [1] was -2.03%; in [2], 10.4%; in [3], 5.37%; in experiment [4], -3.08%; with Trypanosoma cruzi, -6.02%; in experiment [5], -3.23%. In addition, the Percent Effect was 10.4% in [6]; 9.96% in the experiment filed under Homo sapiens; 3.17% in [7]; 6.41% in experiment [8]; -7.97% in [9].

In the case of `Cc1ccc2cc(CNCCCO)c(=O)[nH]c2c1`, the Percent Effect in experiment [1] was 2.35%; in experiment [2], 9.46%; in experiment [3], 7.11%; in experiment [4], -4.27%; in the experiment with Trypanosoma cruzi, -5.34%; in experiment [5] it was 4.41%. Also, the Percent Effect was 5.15% in [6]; 8.44% in the experiment listed under Homo sapiens; 1.07% in [7]; 9.09% in experiment [8]; -13.8% in experiment [9].

For the compound `CC(C)N1CCCC(CCCc2ccccn2)(C(=O)O)C1` (stereo not drawn), the Percent Effect is -3.09% in experiment [1]; 6.76% in [2]; 15.5% in [3]; 0.499% in experiment [4]; -1.98% in the experiment on Trypanosoma cruzi; -0.696% in experiment [5]. Also, the Percent Effect is 12.3% in experiment [6]; -2.07% in the experiment listed under Homo sapiens; 10.8% in experiment [7]; 14.3% in experiment [8]; 4.56% in experiment [9].

Regarding `NC(=O)C1CCCN(C(=O)c2cnc3c(cnn3C3CCCC3)c2)C1` (stereo not drawn), the Percent Effect in [1] was -8.82%; in experiment [2], 15.2%; in [3] it was -8.15%; in experiment [4], 18.9%; in the experiment with Trypanosoma cruzi, 12.8%; in experiment [5] it was -3.04%. For the same compound, the Percent Effect in [6] is 3.19%; in the experiment listed under Homo sapiens, 19.3%; in [7], 6.4%; in [8] it was 24.1%; in [9], -11.1%.

For `Cc1cc(CN2CCN(CC(O)c3ccccc3)CC2)no1` (stereo not drawn), the Percent Effect in [1] was -5.4%; in [2] it was 10.1%; in [3], -4.74%; in [4], 1.14%; in the experiment on Trypanosoma cruzi, 7.65%; in experiment [5] it was 2.28%. In addition, the Percent Effect in [6] is -0.0819%; in the experiment listed under Homo sapiens, -14.5%; in [7] it was 6.4%; in experiment [8] it was 13.9%; in experiment [9], -1.57%.

As to `Cc1noc(CCCC(=O)NC(C)c2cccnc2)n1` (stereo not drawn), the Percent Effect is 0.699% in experiment [1]; 13.2% in experiment [2]; 0.237% in experiment [3]; 0.605% in [4]; -5.83% with Trypanosoma cruzi; 5.75% in experiment [5]. Besides, the Percent Effect in experiment [6] is 8.86%; in the experiment filed under Homo sapiens, 21.4%; in experiment [7], 8.33%; in experiment [8] it was 12.2%; in experiment [9], -6.49%.

The record behind these values is ChEMBL document CHEMBL3988442, “University of Dundee, Small-Polar-MMV Screening Library” (2021).
